Experimental data as given in PubChem BioAssay (NCATS).
Inconclusive results are not listed. Where a call stands in place of a potency, no number is given. The source made the active and inactive calls. Unless noted, the call rests on the fitted dose curve; in most records, active means well fitted curve in the direction sought with a large enough effect; inconclusive means small, poorly fitted or top-dose-only effect, or another doubt; inactive means no such curve, though single readings can be large; an effect the other way counts as inactive or inconclusive.

Key:
[1] = biological target: Peroxisome proliferator-activated receptor gamma (Homo sapiens) (UniProt P37231); test: qHTS assay for small molecule agonists of peroxisome proliferator-activated receptor gamma signaling (AID 588536; active means well fitted curve in the direction sought with a large enough effect in the signal ratio, with a control signal flat, not every such curve was filed as active; the % refers to the signal ratio; further: potency means the concentration at half of the fitted maximal effect)
Procedure, shortened: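 Compound treatment: 16 h, 37 C, HEK293 GeneBLAzer cells. Detection: CCF4, 2 h RT. Values: Hill-fit EC50, efficacy as % of 2 uM rosiglitazone.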

[2] = biological target: Vitamin D3 receptor (Homo sapiens) (UniProt P11473); test: qHTS assay for small molecule antagonists of vitamin D receptor signaling (AID 588541; calls by dose curve;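 further: receptor activated by calcitriol during compound treatment; series mostly up to about 77 µM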)
Procedure, shortened: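 VDR-UAS-bla HEK293T cells in 2% charcoal-stripped FBS were stimulated with 1-alpha,25-dihydroxyvitamin D3 (3 nM final) plus compound for 16 h at 37 C. The beta-lactamase CCF4 readout was normalized to 50 nM agonist and DMSO, and Hill fits gave IC50.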

[3] = biological target: Vitamin D3 receptor (Homo sapiens) (UniProt P11473); test: qHTS assay for small molecule agonists of vitamin D receptor signaling (AID 588543; calls by dose curve)
Procedure, shortened: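 GeneBLAzer VDR-UAS-bla HEK293T cells in 2% charcoal-stripped FBS medium were dosed with compound titrations for 16 h at 37 °C; CCF4 β-lactamase readout (405 nm ex, 460/530 nm em). EC50 and efficacy from Hill fits, normalized to 50 nM calcitriol (100%) and DMSO (0%).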

[4] = qHTS assay for small molecule agonists of retinoid X receptor alpha signaling (AID 588544; calls by dose curve; further: potency means the concentration at half of the fitted maximal effect); settings: HEK293T RXRa-UAS-bla, beta-lactamase reporter, 18 h; 530 nm emission
[5] = biological target: Retinoic acid receptor RXR-alpha (Homo sapiens) (UniProt P19793); test: as above
[6] = biological target: Thyroid hormone receptor beta (Homo sapiens) (UniProt P10828); test: qHTS assay for small molecule agonists of thyroid hormone receptor beta signaling (AID 588545; calls by dose curve)
Procedure, shortened: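 In this cell-based screen, titrated compounds act on HEK 293 cells held in medium with 2% charcoal/dextran FBS, NEAA and pyruvate for 18 hrs at 37 C. Responses are expressed relative to T3 (10 nM) as 100% and basal DMSO as 0%.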

[7] = qHTS assay for small molecule antagonists of retinoid X receptor alpha signaling (AID 588546; active means well fitted inhibition curve with a large enough effect in the signal ratio, with a control signal flat, not every such curve was filed as active; the % refers to the signal ratio;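 further: cells stimulated with 9-cis-retinoic acid as agonist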); settings: HEK293T RXRa-UAS-bla, beta-lactamase ratio, antagonist mode; measured here: W530 green channel, cytotoxicity proxy
Procedure, shortened: (§1)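 Beta-lactamase reporter inhibition, read as CCF4 fluorescence ratio (ex 405, em 460/530 nm) after 2 h at RT. HEK293T UAS-bla cells, 2500/well, were stimulated with 9-cis-RA at 500 or 100 nM final alongside test compound for 18 h at 37 C.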

[8] = biological target: Retinoic acid receptor RXR-alpha (Homo sapiens) (UniProt P19793); test: as above; settings: HEK293T RXRa-UAS-bla, beta-lactamase ratio, antagonist mode
Procedure, shortened: as §1

[9] = biological target: Thyroid hormone receptor beta (Homo sapiens) (UniProt P10828); test: qHTS assay for small molecule antagonists of thyroid hormone receptor beta signaling (AID 588547; active means well fitted inhibition curve with a large enough effect in the signal ratio, with a control signal flat, not every such curve was filed as active; the % refers to the signal ratio;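 further: cells stimulated with 0.4 nM T3 agonist during compound exposure; series mostly up to about 77 µM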); settings: TR-UAS-bla HEK293, beta-lactamase ratio, antagonist mode, 18 h
Procedure, shortened: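 TR-UAS-bla GripTite HEK293 cells in 2% charcoal/dextran FBS medium; compounds 0.59 nM to 92 uM with T3 at 0.4nM final, 18 h at 37 C. Beta-lactamase read by CCF4 fluorescence (460/530 nm); Hill fits gave IC50 and efficacy.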

[10] = biological target: Voltage-gated inwardly rectifying potassium channel KCNH2 (Homo sapiens) (UniProt Q12809); test: qHTS Assay for Small Molecule Inhibitors of the Human hERG Channel Activity (AID 588834);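 further: lower thallium flux fluorescence means stronger hERG block; nearly all actives have a fitted effect of over 50% in size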; further: potency means the concentration at half of the fitted maximal effect
Procedure, shortened: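 In hERG-transduced U2OS cells, dye-loaded for 1 hr at room temperature in dark, test compounds incubated 10 min at 37 °C before thallium stimulation. AC50 values derived by Hill modelling of concentration-response.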

[11] = biological target: Glutaminase kidney isoform, mitochondrial (Homo sapiens) (UniProt O94925); test: qHTS for Inhibitors of Glutaminase (GLS): LOPAC Validation (AID 624146); further: nearly all actives have a fitted effect of over 60% in size; further: potency means the concentration at half of the fitted maximal effect
Procedure, shortened: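 Compounds were pin-transferred onto hKGA, after which L-glutamine (1 mM solution) and a detection mix of glutamate oxidase, HRP and Amplex Red were added. Initial and 30 min RT fluorescence reads were collected.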

[12] = qHTS of Trypanosoma Brucei Inhibitors: LOPAC Validation (AID 624147)
Procedure, shortened: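 Activity of T. brucei pyruvate kinase was followed by Kinase-Glo Plus luminescence after the enzyme reacted 45 min at room temperature with 130 uM ADP (final) and substrate. Test compounds were added before ADP at multiple concentrations.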

[13] = biological target: Glucagon-like peptide 1 receptor (Homo sapiens) (UniProt P43220); test: qHTS of GLP-1 Receptor Agonists: LOPAC Validation (AID 624148);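 further: higher luminescence signal means agonism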
Procedure, shortened: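 HEK293 cells stably co-expressing GLP-1R and a cAMP-responsive luciferase reporter, plated 12 hours before compound, then incubated 4-6 hr at 37 deg C. Luminescence read 12 min after detection reagent.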

[14] = qHTS of Nrf2 Activators: LOPAC Validation (AID 624149)
Procedure, shortened: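 AREc32_Fluc cells, 1000/well, OPTI-MEM + 5% FBS, o/n 37 deg C 5% CO2; compound pin-transfer, 24 hr 37 deg C; Steady-Glo 30 min RT, luminescence read.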

[15] = HTS Assay for Allosteric Antagonists of the Human D2 Dopamine Receptor: Hit Validation in HTRF (AID 624455)
Procedure, shortened: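 HTRF read-out; cells stably expressing D1 receptor; hits scored for inhibition of D1-mediated response. Primary screen: calcium flux, force-coupled inducible Hek293 Trex D2 line, antagonism vs EC80 dopamine.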

[16] = biological target: Luciferin 4-monooxygenase (Photinus pyralis) (UniProt P08659); test: Biochemical firefly luciferase enzyme assay for NPC (AID 624030)
Procedure, shortened: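 Purified P. pyralis luciferase at 10 nM in 50 mM Tris Acetate (final), luminescence read within 5 minutes of enzyme addition to compounds. Activity normalised to PTC124 versus DMSO; concentration-response curves classed by r2, magnitude and activity.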

[17] = S16 Schwann cell PMP22 intronic element firefly luciferase assay (AID 624032)
Procedure, shortened: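 Rat S16 Schwann cells stably carrying firefly luciferase driven by a PMP22 intronic element, in 10% FBS, treated 24 h at 37 C. ONE-Glo luminescence normalized to PTC124 control and DMSO (0%); curves classed by r2, magnitude and activity.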

[18] = S16 Schwann cell PMP22 intronic element beta-lactamase assay (AID 624044; calls by dose curve)
Procedure, shortened: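 Beta-lactamase reporter under a PMP22 intronic regulatory element in stable S16 rat Schwann cells; 24 h compound exposure. 460 nm blue signal normalized between DMSO (0%) and potassium clavulanate, with 535 nm FRET tracking viability; curves classed by r2 and response.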

[19] = biological target: Peroxisome proliferator-activated receptor gamma (Homo sapiens) (UniProt P37231); test: qHTS assay for small molecule antagonists of peroxisome proliferator-activated receptor gamma signaling (AID 588537; active means well fitted inhibition curve with a large enough effect in the signal ratio, with a control signal flat, not every such curve was filed as active; the % refers to the signal ratio; further: potency means the concentration at half of the fitted maximal effect)
Procedure, shortened: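 Read-out: CCF4 fluorescence (ex 405, em 460/530 nm) after 2 h at RT. Cells were HEK293 carrying a UAS-bla reporter and treated 16 h at 37 C with compound plus rosiglitazone (50 nM final). Normalized to rosiglitazone and DMSO.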

Thyroid hormone receptor beta (Homo sapiens), sequence (P10828 whole entry, looked up): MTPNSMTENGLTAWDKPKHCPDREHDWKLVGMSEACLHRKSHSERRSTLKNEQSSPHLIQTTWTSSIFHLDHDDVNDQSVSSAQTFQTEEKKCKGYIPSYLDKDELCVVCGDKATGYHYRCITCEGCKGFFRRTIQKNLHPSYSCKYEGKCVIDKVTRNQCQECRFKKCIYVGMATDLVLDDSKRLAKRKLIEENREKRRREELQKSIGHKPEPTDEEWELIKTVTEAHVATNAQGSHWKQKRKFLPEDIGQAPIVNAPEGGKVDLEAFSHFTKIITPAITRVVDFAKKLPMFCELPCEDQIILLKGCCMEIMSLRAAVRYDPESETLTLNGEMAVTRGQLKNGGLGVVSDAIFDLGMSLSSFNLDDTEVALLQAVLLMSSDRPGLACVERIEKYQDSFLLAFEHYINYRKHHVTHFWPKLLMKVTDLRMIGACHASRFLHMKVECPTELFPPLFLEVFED
Glutaminase kidney isoform, mitochondrial (Homo sapiens), sequence (O94925 whole entry, looked up, canonical isoform): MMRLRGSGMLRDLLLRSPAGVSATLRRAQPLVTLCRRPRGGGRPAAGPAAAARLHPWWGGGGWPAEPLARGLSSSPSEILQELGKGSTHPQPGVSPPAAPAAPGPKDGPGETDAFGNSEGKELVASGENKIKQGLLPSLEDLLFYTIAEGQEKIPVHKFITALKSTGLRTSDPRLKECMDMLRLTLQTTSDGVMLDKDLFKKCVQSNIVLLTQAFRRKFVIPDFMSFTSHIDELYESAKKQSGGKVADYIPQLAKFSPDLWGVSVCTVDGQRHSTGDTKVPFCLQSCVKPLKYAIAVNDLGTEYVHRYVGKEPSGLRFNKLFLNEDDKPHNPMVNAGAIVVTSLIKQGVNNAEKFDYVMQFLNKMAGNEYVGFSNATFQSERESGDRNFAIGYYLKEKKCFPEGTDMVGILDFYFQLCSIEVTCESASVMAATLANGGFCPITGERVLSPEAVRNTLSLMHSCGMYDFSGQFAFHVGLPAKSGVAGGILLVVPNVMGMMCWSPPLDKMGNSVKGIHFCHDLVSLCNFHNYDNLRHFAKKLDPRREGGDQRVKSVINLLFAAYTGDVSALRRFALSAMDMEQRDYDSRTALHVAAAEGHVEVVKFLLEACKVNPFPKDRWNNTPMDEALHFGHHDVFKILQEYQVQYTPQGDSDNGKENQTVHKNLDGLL
Voltage-gated inwardly rectifying potassium channel KCNH2 (Homo sapiens), sequence (Q12809 whole entry, looked up): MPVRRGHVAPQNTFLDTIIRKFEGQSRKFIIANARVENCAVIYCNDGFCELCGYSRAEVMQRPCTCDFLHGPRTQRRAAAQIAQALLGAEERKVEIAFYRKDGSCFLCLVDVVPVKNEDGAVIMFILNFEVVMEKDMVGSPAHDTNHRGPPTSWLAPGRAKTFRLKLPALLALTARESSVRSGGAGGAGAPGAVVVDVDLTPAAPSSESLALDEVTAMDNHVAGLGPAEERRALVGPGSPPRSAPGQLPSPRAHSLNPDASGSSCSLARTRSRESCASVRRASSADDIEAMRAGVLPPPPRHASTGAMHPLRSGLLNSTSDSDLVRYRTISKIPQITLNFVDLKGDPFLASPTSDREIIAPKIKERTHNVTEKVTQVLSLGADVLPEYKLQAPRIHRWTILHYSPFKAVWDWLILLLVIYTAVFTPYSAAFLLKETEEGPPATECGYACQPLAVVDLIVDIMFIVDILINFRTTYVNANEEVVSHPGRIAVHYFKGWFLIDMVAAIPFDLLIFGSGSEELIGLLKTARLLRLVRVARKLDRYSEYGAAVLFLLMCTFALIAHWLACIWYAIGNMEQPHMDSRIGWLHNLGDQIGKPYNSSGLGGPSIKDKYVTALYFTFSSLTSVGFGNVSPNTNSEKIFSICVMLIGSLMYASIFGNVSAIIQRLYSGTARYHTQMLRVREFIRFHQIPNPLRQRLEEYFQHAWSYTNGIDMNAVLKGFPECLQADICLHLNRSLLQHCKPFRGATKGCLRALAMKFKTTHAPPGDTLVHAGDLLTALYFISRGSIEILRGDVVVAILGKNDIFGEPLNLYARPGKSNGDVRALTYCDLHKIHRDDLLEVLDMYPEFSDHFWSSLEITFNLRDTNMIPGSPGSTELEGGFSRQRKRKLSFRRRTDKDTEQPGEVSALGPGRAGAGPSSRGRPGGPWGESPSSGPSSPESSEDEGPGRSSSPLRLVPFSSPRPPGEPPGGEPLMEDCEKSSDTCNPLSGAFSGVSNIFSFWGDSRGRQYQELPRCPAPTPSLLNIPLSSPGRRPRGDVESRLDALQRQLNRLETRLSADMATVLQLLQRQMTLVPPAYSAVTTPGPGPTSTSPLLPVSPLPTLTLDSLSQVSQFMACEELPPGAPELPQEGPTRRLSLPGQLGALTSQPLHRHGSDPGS
Peroxisome proliferator-activated receptor gamma (Homo sapiens), sequence (P37231 whole entry, looked up): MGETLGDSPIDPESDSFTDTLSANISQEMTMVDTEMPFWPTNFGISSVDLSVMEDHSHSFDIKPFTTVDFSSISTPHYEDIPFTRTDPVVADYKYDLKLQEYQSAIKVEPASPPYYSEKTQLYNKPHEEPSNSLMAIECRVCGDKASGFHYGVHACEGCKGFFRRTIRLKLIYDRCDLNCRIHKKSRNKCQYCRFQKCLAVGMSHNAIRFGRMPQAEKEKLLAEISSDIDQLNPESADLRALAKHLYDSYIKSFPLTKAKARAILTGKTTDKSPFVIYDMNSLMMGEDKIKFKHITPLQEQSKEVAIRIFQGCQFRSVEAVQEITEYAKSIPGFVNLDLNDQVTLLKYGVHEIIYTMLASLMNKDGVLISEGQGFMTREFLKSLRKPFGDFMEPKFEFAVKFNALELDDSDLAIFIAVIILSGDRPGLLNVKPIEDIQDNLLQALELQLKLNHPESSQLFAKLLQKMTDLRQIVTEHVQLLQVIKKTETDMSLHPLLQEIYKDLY
Retinoic acid receptor RXR-alpha (Homo sapiens), sequence (P19793 whole entry, looked up): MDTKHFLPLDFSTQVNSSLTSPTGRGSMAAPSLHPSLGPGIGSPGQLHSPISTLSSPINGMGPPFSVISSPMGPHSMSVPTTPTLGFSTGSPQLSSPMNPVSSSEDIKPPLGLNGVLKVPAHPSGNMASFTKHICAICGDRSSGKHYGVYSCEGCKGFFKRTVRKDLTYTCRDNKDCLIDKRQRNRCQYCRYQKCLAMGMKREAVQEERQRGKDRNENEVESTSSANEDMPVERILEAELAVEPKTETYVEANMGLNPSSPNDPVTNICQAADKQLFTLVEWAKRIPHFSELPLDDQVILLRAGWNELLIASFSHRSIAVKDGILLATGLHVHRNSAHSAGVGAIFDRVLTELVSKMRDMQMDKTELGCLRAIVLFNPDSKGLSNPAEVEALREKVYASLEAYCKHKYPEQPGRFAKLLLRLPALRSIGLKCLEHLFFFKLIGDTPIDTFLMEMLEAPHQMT
Glucagon-like peptide 1 receptor (Homo sapiens), sequence (P43220 whole entry, looked up): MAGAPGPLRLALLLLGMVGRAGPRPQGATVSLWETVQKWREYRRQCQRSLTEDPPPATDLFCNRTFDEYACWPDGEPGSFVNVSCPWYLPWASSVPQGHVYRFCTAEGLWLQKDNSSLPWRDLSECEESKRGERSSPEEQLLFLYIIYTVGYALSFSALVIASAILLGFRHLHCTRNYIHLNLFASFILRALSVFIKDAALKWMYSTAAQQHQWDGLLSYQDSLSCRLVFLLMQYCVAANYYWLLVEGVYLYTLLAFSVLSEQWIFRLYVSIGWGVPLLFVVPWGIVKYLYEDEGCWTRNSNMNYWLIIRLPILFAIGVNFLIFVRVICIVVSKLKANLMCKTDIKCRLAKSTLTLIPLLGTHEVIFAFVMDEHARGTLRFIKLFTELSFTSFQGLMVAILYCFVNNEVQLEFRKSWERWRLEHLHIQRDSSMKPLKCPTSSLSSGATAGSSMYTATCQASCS
Vitamin D3 receptor (Homo sapiens), sequence (P11473 whole entry, looked up): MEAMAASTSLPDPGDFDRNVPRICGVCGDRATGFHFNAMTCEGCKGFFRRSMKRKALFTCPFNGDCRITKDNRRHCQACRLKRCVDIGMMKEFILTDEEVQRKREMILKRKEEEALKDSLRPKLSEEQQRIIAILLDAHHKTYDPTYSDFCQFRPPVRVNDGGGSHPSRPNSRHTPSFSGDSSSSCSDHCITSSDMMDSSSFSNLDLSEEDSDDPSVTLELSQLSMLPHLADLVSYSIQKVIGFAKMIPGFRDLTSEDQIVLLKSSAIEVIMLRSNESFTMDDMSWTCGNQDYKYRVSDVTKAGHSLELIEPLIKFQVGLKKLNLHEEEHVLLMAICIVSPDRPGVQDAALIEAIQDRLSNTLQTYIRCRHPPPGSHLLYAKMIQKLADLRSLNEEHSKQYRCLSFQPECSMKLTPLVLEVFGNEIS

CC(=O)C(C)=O
Potency [1]: inactive | outcome [2]: inactive | outcome [3]: inactive | max response [4]: -1.88% | Potency [5]: inactive | outcome [6]: inactive | max response [7]: 7.05% | max response [8]: 13% (inactive) | activity change % (negative = inhibition) [9]: -0.316% (inactive) | Potency [10]: inactive | Potency [11]: inactive | Potency [12]: inactive | Potency [13]: inactive | Potency [14]: inactive | Potency [15]: inactive

NC(=O)CC[C@H](N)C(=O)O
Potency [10]: inactive | Potency [11]: inactive | Potency [12]: inactive | Potency [13]: inactive | Potency [14]: inactive

NC(N)=[N+]1CCc2ccccc2C1
Potency [10]: inactive | Potency [11]: inactive | Potency [12]: inactive | Potency [13]: inactive | Potency [14]: inactive

Cn1ccnc1
Potency [10]: inactive | Potency [11]: inactive | Potency [12]: inactive | Potency [13]: inactive | Potency [14]: inactive

NC1(C(=O)O)CCCCC1
Potency [10]: inactive | Potency [11]: inactive | Potency [12]: inactive | Potency [13]: inactive | Potency [14]: inactive

N[C@@H](CS(=O)O)C(=O)O
Potency [10]: inactive | Potency [11]: inactive | Potency [12]: inactive | Potency [13]: inactive | Potency [14]: inactive

Fc1ccc(CN(C2=NCCN2)c2c(Cl)cccc2Cl)cc1
Potency [10]: 10 µM (active) | Potency [11]: inactive | Potency [12]: inactive | Potency [13]: inactive | Potency [14]: inactive

CC[C@@H]1Cc2cc(O)ccc2C2=C1c1ccc(O)cc1C[C@H]2CC
outcome [3]: inactive | Potency [11]: 0.794 µM (active) | Potency [12]: inactive | Potency [13]: inactive | Potency [14]: inactive

OCC1NCC(O)C(O)C1O (configuration not stated)
Potency [10]: inactive | Potency [11]: inactive | Potency [12]: inactive | Potency [13]: inactive | Potency [14]: inactive

Cc1ccc([N+](=O)[O-])cc1S(=O)(=O)N(C)C
Potency [10]: inactive | Potency [11]: inactive | Potency [12]: inactive | Potency [13]: inactive | Potency [14]: inactive

CCCCOC(=O)NS(=O)(=O)c1sc(CC(C)C)cc1-c1ccc(Cn2c(CC)nc3c(C)cc(C)nc32)cc1
Potency [10]: 14.1 µM (active) | Potency [11]: inactive | Potency [12]: inactive | Potency [13]: inactive | Potency [14]: inactive

O=[N+]([O-])c1cccc2cn[nH]c12
Potency [10]: inactive | Potency [11]: inactive | Potency [12]: inactive | Potency [13]: inactive | Potency [14]: inactive

CCOC(=O)C12CC1/C(=N/O)c1ccccc1O2 (configuration not stated)
Potency [10]: inactive | Potency [11]: inactive | Potency [12]: inactive | Potency [13]: inactive | Potency [14]: inactive

Cc1nc(N=Nc2ccc(C(=O)O)cc2)c(COP(=O)(O)O)c(C=O)c1O
Potency [10]: inactive | Potency [11]: inactive | Potency [12]: inactive | Potency [13]: inactive | Potency [14]: inactive | Potency [15]: inactive

COc1ccc2c(c1)c(CC(=O)O)c(C)n2C(=O)c1ccccc1
Potency [10]: inactive | Potency [11]: inactive | Potency [12]: inactive | Potency [13]: inactive | Potency [14]: inactive

COC1(C2=NCCN2)COc2ccccc2O1 (configuration not stated)
Potency [10]: inactive | Potency [11]: inactive | Potency [12]: inactive | Potency [13]: inactive | Potency [14]: inactive

C=C1C(=O)O[C@@H]2[C@H]3O[C@]3(C)CCC=C(C)CC[C@@H]12
Potency [10]: inactive | Potency [11]: inactive | Potency [12]: inactive | Potency [13]: inactive | Potency [14]: inactive

O=c1ccn([C@@H]2O[C@H](COP(=O)(O)OP(=O)(O)O)[C@@H](O)[C@H]2O)c(=O)[nH]1
Potency [10]: inactive | Potency [11]: inactive | Potency [12]: inactive | Potency [13]: inactive | Potency [14]: inactive | Potency [15]: inactive

CCCC[C@@]1(C2CCCC2)Cc2cc(OCC(=O)O)c(Cl)c(Cl)c2C1=O
Potency [10]: inactive | Potency [11]: inactive | Potency [12]: inactive | Potency [13]: inactive | Potency [14]: inactive

CC(=O)NNC(=O)N1Cc2ccccc2Oc2ccc(Cl)cc21
Potency [10]: inactive | Potency [11]: inactive | Potency [12]: inactive | Potency [13]: inactive | Potency [14]: inactive

CCCCCCC/C=C\CCCCCCCCC(=O)O
Potency [10]: inactive | Potency [11]: inactive | Potency [12]: inactive | Potency [13]: inactive | Potency [14]: inactive | Potency [15]: inactive

NC(=Nc1ccccc1)NC(=O)c1nc(Cl)c(N)nc1N
Potency [10]: 14.1 µM (active) | Potency [11]: inactive | Potency [12]: inactive | Potency [13]: inactive | Potency [14]: inactive

Cn1c(=O)[nH]c2ncn(C)c2c1=O
Potency [10]: inactive | Potency [11]: inactive | Potency [12]: inactive | Potency [13]: inactive | Potency [14]: inactive

C/C(=C\c1ccc(C(=O)O)cc1)c1ccc2c(c1)C(C)(C)CCC2(C)C
outcome [2]: inactive | outcome [3]: inactive | max response [4]: 0.91% | Potency [5]: 0.708 µM (active) | max response [7]: -6.55% | max response [8]: 9.51% (inactive) | Potency [10]: inactive | Potency [11]: inactive | Potency [12]: inactive | Potency [13]: inactive | Potency [14]: inactive

CC(C)C[C@H](NC(=O)C1OC1C(=O)O)C(=O)NCCCCN=C(N)N (some centres not stated)
Potency [10]: inactive | Potency [11]: inactive | Potency [12]: inactive | Potency [13]: inactive | Potency [14]: inactive

CCCCCCCCCCCCCCSCC(=O)O
Potency [1]: 28.2 µM (active) | outcome [6]: inactive | max response [7]: 10.4% | max response [8]: 5.79% (inactive) | activity change % (negative = inhibition) [9]: -24.7% (inactive) | Potency [10]: inactive | Potency [12]: inactive | Potency [13]: inactive | Potency [14]: inactive

CCCc1c(-c2ccc(O)cc2)nn(-c2ccc(O)cc2)c1-c1ccc(O)cc1
Potency [19]: 22.4 µM (active) | outcome [3]: inactive | Potency [10]: inactive | Potency [11]: inactive | Potency [12]: inactive | Potency [13]: inactive | Potency [14]: inactive | Potency [15]: inactive

CSC(N)=NCCC[C@H](N)C(=O)O
Potency [10]: inactive | Potency [11]: inactive | Potency [12]: inactive | Potency [13]: inactive | Potency [14]: inactive | Potency [15]: inactive

O=C1OC(=O)C2C3CCC(O3)C12 (configuration not stated)
Potency [10]: inactive | Potency [11]: inactive | Potency [12]: inactive | Potency [13]: inactive | Potency [14]: inactive | Potency [15]: inactive
